The values that follow come from PubChem BioAssay (NCATS).

Experiment [1] concerns the target Cellular tumor antigen p53 (Homo sapiens) (UniProt P04637). Nature of the experiment: Primary qHTS for small molecule compounds that upregulate eGFP-tagged delta133p53alpha (in N-terminal) cells. (AID 2060322).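 Also: series mostly up to about 56 µM; 0% = DMSO vehicle and 100% = reference activator; nearly all actives have a fitted effect of over 75% in size.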 The settings on record: NCI-H358 eGFP-delta133p53alpha fluorescence, 24 h; activation: hits give high values. The essentials:
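NCI-H358 cells pre-induced 24 h with 10 ng/ml doxycycline to express N-terminal eGFP-delta133p53alpha, then dosed 24 h at 37C without doxycycline; fixed, Hoechst-stained, GFP intensity by laser scanning cytometry, normalized to DMSO (0%) and 57.5 uM 5-azacytidine (100%).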
For orientation: Quantitative high-throughput screening tests each substance at several concentrations.

Experiment [2] shares this target. Briefly: Primary qHTS for small molecule compounds that upregulate eGFP-tagged delta133p53alpha (in C-terminal) cells. (AID 2060324). Also: potency is read from the fitted curve at half-maximal effect. In a few lines:
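NCI-H358 cells with doxycycline-inducible D133p53a-eGFP (C-terminal tag), pre-induced 24 h with 100 ng/ml doxycycline, plated 800/well in doxycycline-free medium and treated 24 h at 37 °C with compound titrations. Cells were then fixed and Hoechst-stained, and GFP intensity was read by laser scanning cytometry.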

In experiment [3] the target is Aldehyde dehydrogenase, mitochondrial (Homo sapiens) (UniProt P05091). Nature of the experiment: qHTS for Inhibitors of the Aldehyde Dehydrogenase Family (ALDH2) Validation screens (AID 2061302; active = well fitted inhibition curve with a large enough effect; title and protocol of this record describe different tests;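 also: plate controls were DMSO vehicle for no effect and maximal DPI positive control response for full effect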).
In experiment [4] the target is Retinaldehyde dehydrogenase 3 (Homo sapiens) (UniProt P47895). Nature of the experiment: qHTS for Inhibitors of the Aldehyde Dehydrogenase Family (ALDH1A3) Validation screen (AID 2061312). Also: % is scaled to controls: 0 for no effect and ±100 for the full control effect; nearly all actives have a fitted effect of over 45% in size.

Values joined by “and” are separate entries in the source; they are usually repeats but may differ in a detail not shown here. Equal values may be shown once. Results filed as inconclusive are left out. A number with no mark means an inactive call. Active and inactive are the calls of the source. Unless noted, calls follow the shape of the dose curve; as a rule, active = well fitted curve in the direction sought with a large enough effect; inconclusive = small, poorly fitted or top-dose-only effect, or another doubt; inactive = no such curve, though single readings can be large; an effect the other way counts as inactive or inconclusive.

Cellular tumor antigen p53 (Homo sapiens), sequence (P04637 whole entry, looked up): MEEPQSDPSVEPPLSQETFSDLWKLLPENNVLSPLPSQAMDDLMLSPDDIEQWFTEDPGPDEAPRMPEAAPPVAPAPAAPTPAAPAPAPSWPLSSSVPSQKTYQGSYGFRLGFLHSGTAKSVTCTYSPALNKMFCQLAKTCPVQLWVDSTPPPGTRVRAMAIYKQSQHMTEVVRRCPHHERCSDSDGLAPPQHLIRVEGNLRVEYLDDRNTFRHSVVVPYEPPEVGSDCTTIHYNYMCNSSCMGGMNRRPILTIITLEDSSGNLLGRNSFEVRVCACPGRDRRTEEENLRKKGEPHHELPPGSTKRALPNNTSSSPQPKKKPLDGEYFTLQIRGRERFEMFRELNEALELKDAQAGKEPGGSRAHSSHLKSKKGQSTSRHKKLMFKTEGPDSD

Turning to `Cc1nc2sccn2c(=O)c1CCN1CCC(=C(c2ccc(F)cc2)c2ccc(F)cc2)CC1`, in experiment [1], the activation was -20.9% and -40.8%. Besides, the Potency entry in experiment [2], in experiment [3] and in experiment [4] was “inactive” throughout.
On to `C[N+](C)(C)CCOC(N)=O`, for which the activation in experiment [1] was -23.4% and -15.4%. Besides, the Potency result in experiment [2], in experiment [3] and in experiment [4] was “inactive” throughout.
Consider `CN(CC[C@@H](Oc1ccc(C(F)(F)F)cc1)c1ccccc1)CC(=O)O`, for which the activation in experiment [1] was 2.22%. Moreover, the Potency entry in experiment [2], in experiment [3] and in experiment [4] was “inactive” throughout.
As to `NS(=O)(=O)C#Cc1ccccc1`, the activation in experiment [1] is 60.6%. For the same molecule, the Potency in experiment [2] is 30.1 µM (active). Moreover, the Potency result in experiment [3] and in experiment [4] was “inactive” in each case.
Take `COCCOC(=O)C1=C(C)NC(C)=C(C(=O)OC/C=C/c2ccccc2)C1c1cccc([N+](=O)[O-])c1` (stereo not drawn): the activation in experiment [1] was 8.47% and -12.4%. In addition, the Potency result in experiment [2], in experiment [3] and in experiment [4] was “inactive” each time.
On to `CN1CCN(C2Cc3ccccc3Sc3ccc(Cl)cc32)CC1` (stereo not drawn), for which, in experiment [1], the activation is -14.1%. Also, the Potency result in experiment [2], in experiment [3] and in experiment [4] was “inactive” throughout.
Consider `CN1CC(O)C(O)C(O)C1CO` (stereo not drawn), for which the activation in experiment [1] is 9.95%. Further, the Potency entry in experiment [2], in experiment [3] and in experiment [4] was “inactive” in each case.
For `Clc1ccc(N2CCN(Cc3cc4ccccn4n3)CC2)cc1`, the activation in experiment [1] was -21.6%. Also, the Potency result in experiment [2], in experiment [3] and in experiment [4] was “inactive” in each case.
With `O=C(CCCCCN1CCN(c2ccccc2-c2ccccc2)CC1)NC1CCCc2ccccc21` (stereo not drawn), in experiment [1], the activation is -20.9%. Besides, the Potency result in experiment [2], in experiment [3] and in experiment [4] was “inactive” throughout.
Regarding `O=c1[nH]c2ccccc2c2ccccc12`, the activation in experiment [1] was 11.2%. Besides, the Potency entry in experiment [2], in experiment [3] and in experiment [4] was “inactive” throughout.
On to `CCN(CC)CCOC(=O)c1ccc(N)cc1`, for which the activation in experiment [1] is -14.2% and -16.3%. Also, the Potency entry in experiment [2], in experiment [3] and in experiment [4] was “inactive” each time.
With `O=C(Nc1ccncc1)c1cc([N+](=O)[O-])ccc1Cl`, the activation in experiment [1] was 6.63%. Further, the Potency result in experiment [2], in experiment [3] and in experiment [4] was “inactive” each time.
In the case of `OCC1O[C@H](O)C(Cl)C(O)C1O` (stereo partly drawn), in experiment [1], the activation was -8.54%. Moreover, the Potency result in experiment [2], in experiment [3] and in experiment [4] was “inactive” in each case.
In the case of `CCn1nc(C(=O)O)c(=O)c2cc3c(cc21)OCO3`, the activation in experiment [1] was -7.53% and -29.2%. The Potency result in experiment [2], in experiment [3] and in experiment [4] was “inactive” each time.
Take `CCCn1c(=O)c(C)cn2nc(N)nc12`: the activation in experiment [1] was -37.9%. Besides, the Potency entry in experiment [2], in experiment [3] and in experiment [4] was “inactive” each time.
On to `O=C(O)C1CCCNC1` (stereo not drawn), for which the activation in experiment [1] is -25.6%. In addition, the Potency result in experiment [2], in experiment [3] and in experiment [4] was “inactive” each time.
Turning to `NC[C@@H]1O[C@H](c2ccccc2)Cc2c1ccc(O)c2O`, the activation in experiment [1] was 5.43%. The Potency result in experiment [2], in experiment [3] and in experiment [4] was “inactive” in each case.
With `N[C@@H](COP(=O)(O)O)C(=O)O`, the activation in experiment [1] is -2.51% and -5.8%. Besides, the Potency result in experiment [2], in experiment [3] and in experiment [4] was “inactive” throughout.
As for `CC(C)Cc1ccc([C@H](C)C(=O)O)cc1`, the activation in experiment [1] is -12.1%. Also, the Potency entry in experiment [2], in experiment [3] and in experiment [4] was “inactive” throughout.
On to `C=CC[C@H](N)C(=O)O`, for which the activation in experiment [1] is -35.4%. Further, the Potency entry in experiment [2], in experiment [3] and in experiment [4] was “inactive” in each case.
For the molecule `Cc1ccc(=O)n(-c2ccccc2)c1`, in experiment [1], the activation was 1.01%. Further, the Potency result in experiment [2], in experiment [3] and in experiment [4] was “inactive” in each case.
For `COC(=O)C(C)(N)Cc1ccc(O)cc1` (stereo not drawn), the activation in experiment [1] is -5.7%. For the same molecule, the Potency entry in experiment [2], in experiment [3] and in experiment [4] was “inactive” each time.
Consider `CN(C)c1nc(N)c(C(=O)N=C(N)N)nc1Cl`, for which the activation in experiment [1] was -52.6%. Moreover, the Potency result in experiment [2], in experiment [3] and in experiment [4] was “inactive” throughout.
Regarding `CC(C(=O)O)c1ccc(CC2CCCC2=O)cc1` (stereo not drawn), the activation in experiment [1] was -10% and 11.7%. Also, the Potency entry in experiment [2], in experiment [3] and in experiment [4] was “inactive” in each case.
On to `Cc1ccc([N+](=O)[O-])cc1S(=O)(=O)N(C)C`, for which the activation in experiment [1] is -2.98%. Further, the Potency entry in experiment [2], in experiment [3] and in experiment [4] was “inactive” in each case.
Take `Nc1ccc(CCNc2ncnc3c2ncn3C2OC(CO)C(O)C2O)cc1` (stereo not drawn): the activation in experiment [1] is -6.89%. For the same molecule, the Potency entry in experiment [2], in experiment [3] and in experiment [4] was “inactive” throughout.
Regarding `COc1cc(Cc2cnc(N)nc2N)cc(OC)c1OC`, in experiment [1], the activation was -5.08% and -24.5%. Moreover, the Potency entry in experiment [2], in experiment [3] and in experiment [4] was “inactive” each time.
For the molecule `Nc1ccc(-c2nc3ccc(-c4nc5ccc(N)cc5[nH]4)cc3[nH]2)cc1`, the activation in experiment [1] was -9.36%. Further, the Potency result in experiment [2], in experiment [3] and in experiment [4] was “inactive” each time.
`O=C(c1ccc(OCCCc2cnc[nH]2)cc1)C1CC1`: the activation in experiment [1] was 6.88%. Also, the Potency result in experiment [2], in experiment [3] and in experiment [4] was “inactive” in each case.
On to `Cn1c(=O)[nH]c2ncn(C)c2c1=O`, for which, in experiment [1], the activation was -21.1%. Also, the Potency entry in experiment [2], in experiment [3] and in experiment [4] was “inactive” in each case.
Take `CC(C)[C@@H]1CC[C@@H](C)C[C@@H]1P(=O)(c1ccccc1)c1ccccc1`: the activation in experiment [1] is -3.04%. Besides, the Potency result in experiment [2], in experiment [3] and in experiment [4] was “inactive” in each case.
With `Fc1ccc(C(OCCCc2cnc[nH]2)c2ccc(F)cc2)cc1`, in experiment [1], the activation was -45.7%. Further, the Potency result in experiment [2], in experiment [3] and in experiment [4] was “inactive” throughout.
